# Source: article PMC11062922 (Nature Chemical Biology, 2023)
# Where two headings read alike, the source gives them in different places.
# Assays:
# Parameters in all cases: species or system human, MV4-11 + K-562 + COLO205 + SK-N-BE2 + OVCAR-8
# CDK16 = conditions: read-out: apparent Kd, n = 1
# MAPK10 = conditions: read-out: apparent Kd, n = 1
# MAPK9 = conditions: read-out: apparent Kd, n = 1
# MARK3 = conditions: read-out: apparent Kd, n = 1
# STK16 = conditions: read-out: apparent Kd, n = 1
# STK4 = conditions: read-out: apparent Kd, n = 1
# CHEK1 = conditions: read-out: apparent Kd; compound concentrations:100 nM and 1000 nM (sheet 'Samples'); n = 1
# PRKAG2 = conditions: read-out: apparent Kd, n = 1
# CSNK1D = conditions: read-out: apparent Kd, compound concentrations: 100 nM and 1000 nM (sheet 'Samples'), n = 1
# AURKA = conditions: read-out: apparent Kd, n = 1
# PRKACA = conditions: read-out: apparent Kd, n = 1
# TNK1 = conditions: read-out: apparent Kd, compound concentrations: 100 nM and 1000 nM (sheet 'Samples'), n = 1
# PRKACB = conditions: read-out: apparent Kd, n = 1
# BCR = conditions: read-out: apparent Kd; compound concentrations: 100 nM and 1000 nM (sheet 'Samples'), CATDS: 2.3215110623404499E-2; n = 1
# CAMKK2 = conditions: read-out: apparent Kd; compound concentrations: 100 nM and 1000 nM (sheet 'Samples'), CATDS: 1.7496919808973301E-2; n = 1
# EPHA4 = conditions: read-out: apparent Kd, compound concentrations: 100 nM and 1000 nM (sheet 'Samples'), n = 1
# EPHA5 = conditions: read-out: apparent Kd, compound concentrations: 100 nM and 1000 nM (sheet 'Samples'), n = 1
# EPHB2 = conditions: read-out: apparent Kd, compound concentrations: 100 nM and 1000 nM (sheet 'Samples'), n = 1
# EPHB4 = conditions: read-out: apparent Kd, compound concentrations: 100 nM and 1000 nM (sheet 'Samples'), n = 1
# TNK2 = conditions: read-out: apparent Kd, compound concentrations: 100 nM and 1000 nM (sheet 'Samples'), n = 1
# [1] = compound concentrations:100 nM and 1000 nM (sheet 'Samples')
compound,measurement,setting,value
COc1cc[nH]c1/C=C1\C(=O)Nc2ccc(F)c(C#CC3(O)CCNCC3)c21.Cl [RO0282986-001],potency estimated from few doses,"CDK16; compound concentrations: 100 nM and 1000 nM (sheet 'Samples'), CATDS: 3.6317667749827198E-2",71.4 nM
same,potency estimated from few doses,"MAPK10; compound concentrations: 100 nM and 1000 nM (sheet 'Samples'), CATDS: 9.5486825617733494E-3",1600 nM
same,potency estimated from few doses,"MAPK9; compound concentrations: 100 nM and 1000 nM (sheet 'Samples'), CATDS: 1.5639148944551099E-2",359 nM
same,potency estimated from few doses,"MARK3; compound concentrations: 100 nM and 1000 nM (sheet 'Samples'), CATDS: 1.4968914388982501E-2",398 nM
same,potency estimated from few doses,"STK16; compound concentrations: 100 nM and 1000 nM (sheet 'Samples'), CATDS: 1.3388611542508999E-2",526 nM
same,potency estimated from few doses,"STK4; compound concentrations: 100 nM and 1000 nM (sheet 'Samples'), CATDS: 1.59534503193824E-2",343 nM
O=C(O)C(F)(F)F.O=c1[nH]ccc2nc(N[C@@H]3CCNC3)nc(Nc3cc(Cl)cc(Cl)c3)c12 [GSK2188764A],potency estimated from few doses,CHEK1,711 nM
same,potency estimated from few doses,MARK3; [1],153 nM
same,potency estimated from few doses,PRKAG2; [1],632 nM
same,potency estimated from few doses,STK4; [1],913 nM
CN(C)CC(O)COc1ccc(Nc2nccc(-c3cnn4nc(N5CCOCC5)ccc34)n2)cc1 (centres unmarked) [GW767488X],potency estimated from few doses,CDK16; [1],262 nM
same,potency estimated from few doses,MAPK10; [1],107 nM
same,potency estimated from few doses,MAPK9; [1],134 nM
same,potency estimated from few doses,STK16; [1],69.2 nM
FC(F)(F)c1ccc(-c2ncn(CCCN3CCOCC3)c2-c2ccncc2)cc1 [SB-217780],potency estimated from few doses,"STK4; compound concentrations: 100 nM and 1000 nM (sheet 'Samples'), CATDS: 0.215555066939567",1540 nM
CCN(CC)Cc1ccc(Nc2nccc(-c3cnn4ncccc34)n2)cc1 [GW780056X],potency estimated from few doses,"CDK16; compound concentrations: 100 nM and 1000 nM (sheet 'Samples'), CATDS: 4.3242463436831802E-2",196 nM
same,potency estimated from few doses,CSNK1D; CATDS: 9.4015783065552402E-2,47.8 nM
same,potency estimated from few doses,"MAPK10; compound concentrations: 100 nM and 1000 nM (sheet 'Samples'), CATDS: 3.1976328377255003E-2",371 nM
CN(C)CCNC(=O)Nc1ccc(N(C)c2ccnc(Nc3ccc(CS(C)(=O)=O)cc3)n2)cc1.Cl [GW830900A],potency estimated from few doses,AURKA; [1],893 nM
Cl.Cl.NC(CNC(=O)c1cc(Br)c(-c2ccnc3[nH]ccc23)s1)c1ccccc1.NC(CNC(=O)c1cc(Br)c(-c2ccnc3[nH]ccc23)s1)c1ccccc1 (centres unmarked) [GSK1322949A],potency estimated from few doses,"PRKACA; compound concentrations: 100 nM and 1000 nM (sheet 'Samples'), CATDS: 2.91010350116075E-2",1300 nM
CNc1cc(-c2ccc3c(N)n[nH]c3c2)nc(N)n1 [GSK2224810A],potency estimated from few doses,PRKAG2; [1],1090 nM
c1ccc(-c2n[nH]cc2Nc2ccnc3ccccc23)nc1 [GW694077X],potency estimated from few doses,CSNK1D; CATDS: 2.5323353021981399E-2,1390 nM
same,potency estimated from few doses,"MAPK9; compound concentrations: 100 nM and 1000 nM (sheet 'Samples'), CATDS: 2.3391396830632599E-2",1900 nM
CN(c1ccc(NC(=O)NCCN2CCOCC2)cc1)c1ccnc(Nc2ccc(CS(C)(=O)=O)cc2)n1.Cl [GW830365A],potency estimated from few doses,"AURKA; compound concentrations: 100 nM and 1000 nM (sheet 'Samples'), CATDS: 7.5652675544933198E-2",444 nM
same,potency estimated from few doses,TNK1; CATDS: 5.9117233589801498E-2,792 nM
CCn1c(-c2nonc2N)nc2cncc(C(=O)N3CC[C@H](N)C3)c21.Cl [SB-772077-B],potency estimated from few doses,PRKACA; [1],790 nM
COc1cccc(C2=C(c3c(C)n(C)c4ccccc34)C(=O)NC2=O)c1 [RO3300167-000],potency estimated from few doses,"AURKA; compound concentrations: 100 nM and 1000 nM (sheet 'Samples'), CATDS: 0.14578513534179899",490 nM
same,potency estimated from few doses,"STK4; compound concentrations: 100 nM and 1000 nM (sheet 'Samples'), CATDS: 0.12261986260266899",646 nM
Cl.Cl.NC[C@H](CC1CCCCC1)NC(=O)c1ccc(-c2ccnc3[nH]ccc23)s1.NC[C@H](CC1CCCCC1)NC(=O)c1ccc(-c2ccnc3[nH]ccc23)s1 [GSK1581428A],potency estimated from few doses,PRKACA; [1],31 nM
same,potency estimated from few doses,PRKACB; [1],49.7 nM
CCC(CC)(CC)n1cnc2c(N)ncnc21 [SKF-97620],potency estimated from few doses,"STK16; compound concentrations: 100 nM and 1000 nM (sheet 'Samples'), CATDS: 2.4791853580208099E-2",1810 nM
Cl.Cn1c(=O)c(Cc2ccccc2F)cc2cnc(NC3CCOCC3)nc21 [RO3305377-001],potency estimated from few doses,BCR,783 nM
same,potency estimated from few doses,CAMKK2,1640 nM
same,potency estimated from few doses,EPHA4; CATDS: 2.0796665862367499E-2,1010 nM
same,potency estimated from few doses,EPHA5; CATDS: 2.9701717682633799E-2,481 nM
same,potency estimated from few doses,EPHB2; CATDS: 2.7488679205580801E-2,555 nM
same,potency estimated from few doses,EPHB4; CATDS: 3.5368678995808499E-2,357 nM
same,potency estimated from few doses,"MAPK10; compound concentrations: 100 nM and 1000 nM (sheet 'Samples'), CATDS: 2.2981904071827101E-2",800 nM
same,potency estimated from few doses,"MAPK9; compound concentrations: 100 nM and 1000 nM (sheet 'Samples'), CATDS: 2.8205864879245399E-2",529 nM
same,potency estimated from few doses,"PRKACB; compound concentrations: 100 nM and 1000 nM (sheet 'Samples'), CATDS: 1.8562598651845501E-2",1370 nM
same,potency estimated from few doses,"PRKAG2; compound concentrations: 100 nM and 1000 nM (sheet 'Samples'), CATDS: 2.6904980441579199E-2",578 nM
same,potency estimated from few doses,TNK1; CATDS: 3.75321125845825E-2,325 nM
same,potency estimated from few doses,TNK2; CATDS: 3.6301330504794102E-2,342 nM
Cn1cc(C2=C(c3ccc(OC[C@@H](O)CO)cc3)C(=O)NC2=O)c2ccccc21 [RO3208546-000],potency estimated from few doses,EPHA4; CATDS: 3.51410618583008E-2,1520 nM
same,potency estimated from few doses,EPHA5; CATDS: 3.9302113752780102E-2,1120 nM
same,potency estimated from few doses,EPHB2; CATDS: 4.4288817418137498E-2,840 nM
same,potency estimated from few doses,EPHB4; CATDS: 6.3567639225114006E-2,415 nM
same,potency estimated from few doses,"PRKAG2; compound concentrations: 100 nM and 1000 nM (sheet 'Samples'), CATDS: 4.1666716087244697E-2",967 nM
same,potency estimated from few doses,TNK1; CATDS: 0.384256828153267,31.7 nM
same,potency estimated from few doses,TNK2; CATDS: 6.2991293235435897E-2,422 nM
